This passage reports outcome and AC50 results from PubChem BioAssay (EPA / NIEHS).

The source made the active and inactive calls. The calls were made as follows: active = hit-call score of the fitted dose curve at least 0.9, where 1 is the maximum; inactive = score below 0.9.

The AC50 is the concentration at which the activity in the assay is half-maximal.

Chain of Paired box protein Pax-6 (Homo sapiens) (P26367 whole entry, looked up): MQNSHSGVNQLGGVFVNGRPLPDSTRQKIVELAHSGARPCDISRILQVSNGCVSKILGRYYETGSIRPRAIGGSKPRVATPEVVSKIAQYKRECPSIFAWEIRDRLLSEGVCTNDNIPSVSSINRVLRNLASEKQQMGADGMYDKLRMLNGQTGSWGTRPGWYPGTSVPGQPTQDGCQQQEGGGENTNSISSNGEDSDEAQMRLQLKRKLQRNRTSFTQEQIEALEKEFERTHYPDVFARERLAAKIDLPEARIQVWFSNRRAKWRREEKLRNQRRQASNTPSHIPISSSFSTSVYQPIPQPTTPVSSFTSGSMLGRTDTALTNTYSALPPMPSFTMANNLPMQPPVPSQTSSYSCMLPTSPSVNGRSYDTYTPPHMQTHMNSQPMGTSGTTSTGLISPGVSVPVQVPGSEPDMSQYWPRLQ

System in one assay: not listed separately
Put plainly: ATG_PBREM_CIS: Attagene CIS-FACTORIAL HepG2 Assay for human Phenobarbital-responsive Enhancer Module (PBREM) (AID 2282955). As to conditions: HepG2 PBREM cis-reporter, Attagene multiplexed transcription; actives raise or lower the signal. A digest of the protocol: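 HepG2 cells transiently transfected with multiple cis-regulated reporter units measure endogenous transcription factor activity; 24 h compound exposure. Reporter mRNA quantified by RT-PCR, fluorescent labelling, HpaI digestion and capillary electrophoresis; bidirectional fit versus DMSO.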
As to `O=C1O[C@@H]2[C@@H](O)[C@H](O)O[C@@H]2[C@H]1O`, the result was inactive.

For `CCCC(=O)C(C)=O`, the result was inactive.

Turning to `CNC(=O)Oc1ccc2c(c1)[C@]1(C)CCN(C)[C@@H]1N2C`, the result was inactive.

As for `CCCC(=O)c1cc(O)c(O)cc1O`, the outcome was inactive.

In the case of `COC(=O)C1=C(C)NC(C)=C(C(=O)OCCN(C)Cc2ccccc2)C1c1cccc([N+](=O)[O-])c1` (stereo not given), the AC50 is 0.238 µM (active).

Take `C[Si](O[Si](C)(C)C)O[Si](C)(C)C`: the result was inactive.

Regarding `C=CCOC(=O)CCC1CCCCC1`, the result was inactive.

Regarding `O=C(O)CCCCCCCCCCC(=O)O`, the result was inactive.

With `CC1=CCC2C(C1)C2(C)C` (stereo not given), the result was inactive.

As to `COC(C(=O)O)c1ccccc1` (stereo not given), the outcome was inactive.

For the compound `OCc1cccnc1`, the outcome was inactive.

Regarding `COc1ccc(OC)c(OC)c1`, the outcome was inactive.

As to `CC(C)(Oc1ccc(CCNC(=O)c2ccc(Cl)cc2)cc1)C(=O)O`, the outcome was inactive.

Turning to `Nc1ccc(F)c([N+](=O)[O-])c1`, the result was inactive.

For the compound `CC(CC(C)(C)C)CC(C)(C)CC(C)(C)C` (stereo not given), the outcome was inactive.

`Cc1cccc(C)c1C`: the outcome was inactive.

As to `Cc1c(N(C)C)c(=O)n(-c2ccccc2)n1C`, the result was inactive.

In the case of `CCCCC/C=C/C=C/C=O`, the result was inactive.

Consider `CC(=O)C(C)=O`, for which the outcome was inactive.

Regarding `CC(=O)O[C@]1(C(C)=O)CC[C@H]2[C@@H]3C[C@H](C)C4=CC(=O)CC[C@]4(C)[C@H]3CC[C@@]21C`, the result was inactive.

In the case of `COc1cccc(OC)c1`, the result was inactive.

The target in the next assay is Paired box protein Pax-6 (Homo sapiens) (UniProt P26367). Description: ATG_Pax6_CIS: Attagene CIS-FACTORIAL HepG2 Assay for human Paired Box 6 (PAX6) (AID 2282956). As to conditions: HepG2 CIS-FACTORIAL PAX6 reporter transcription, RNA readout; actives raise or lower the signal. A digest of the protocol:
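Readout: reporter transcript fluorescence after RT-PCR and capillary electrophoresis. Cells: HepG2, transiently transfected with cis-regulated MRTUs. Exposure 24 h. Gain or loss of signal fitted bidirectionally relative to DMSO.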
As for `O=C1O[C@@H]2[C@@H](O)[C@H](O)O[C@@H]2[C@H]1O`, the outcome was inactive.

Regarding `NCCCN1CCOCC1`, the compound was classed as inactive.

For `CCCC(=O)C(C)=O`, the result was inactive.

As to `COC(=O)c1ccc(C)cc1`, the outcome was inactive.

With `BrC1CCC(Br)C(Br)CCC(Br)C(Br)CCC1Br` (stereo not given), the AC50 was 20.5 µM (active).

Consider `CC1CCC2CC1C2(C)C` (stereo not given), for which the outcome was inactive.

For `CCCC(=O)c1cc(O)c(O)cc1O`, the compound was called inactive.

For `COC(=O)C1=C(C)NC(C)=C(C(=O)OCCN(C)Cc2ccccc2)C1c1cccc([N+](=O)[O-])c1` (stereo not given), the AC50 is 20.5 µM (active).

Regarding `C[Si](O[Si](C)(C)C)O[Si](C)(C)C`, the outcome was inactive.

As to `C=CCOC(=O)CCC1CCCCC1`, the call was inactive.

Turning to `O=Cc1ccc(F)cc1`, the result was inactive.

Regarding `O=C(O)CCCCCCCCCCC(=O)O`, the compound was called inactive.

Turning to `CC(CCO)CCc1ccccc1` (stereo not given), the compound was called inactive.

With `CC1=CCC2C(C1)C2(C)C` (stereo not given), the compound was called inactive.

For `COC(C(=O)O)c1ccccc1` (stereo not given), the call was inactive.

`OCc1cccnc1`: the outcome was inactive.

Turning to `COc1ccc(OC)c(OC)c1`, the compound was called inactive.

For `CC(C)=CCCC(C)CC=O` (stereo not given), the compound was called inactive.

For `CC(C)(Oc1ccc(CCNC(=O)c2ccc(Cl)cc2)cc1)C(=O)O`, the outcome was inactive.

Turning to `Nc1ccc(F)c([N+](=O)[O-])c1`, the compound was called inactive.

For `CC(CC(C)(C)C)CC(C)(C)CC(C)(C)C` (stereo not given), the outcome was inactive.

Regarding `Cc1cccc(C)c1C`, the outcome was inactive.

Consider `COc1c(Cl)c(Cl)c(Cl)c(Cl)c1Cl`, for which the outcome was inactive.

Regarding `Cc1c(N(C)C)c(=O)n(-c2ccccc2)n1C`, the call was inactive.

Turning to `CC(C)=CCC[C@H](C)CC=O`, the outcome was inactive.

With `O=C1c2ccccc2C(=O)N1SC1CCCCC1`, the call was inactive.

As to `CCCCC/C=C/C=C/C=O`, the AC50 is 100 µM (active).

With `CCCCNC(=O)NS(=O)(=O)c1ccc(C)cc1`, the call was inactive.

As for `CC(=O)C(C)=O`, the compound was classed as inactive.

Turning to `NCCOCCO`, the result was inactive.

Consider `CC(=O)O[C@]1(C(C)=O)CC[C@H]2[C@@H]3C[C@H](C)C4=CC(=O)CC[C@]4(C)[C@H]3CC[C@@]21C`, for which the call was inactive.

On to `COc1cccc(OC)c1`, for which the call was inactive.

System in the next assay: not listed separately
Put plainly: ATG_PXRE_CIS: Attagene CIS-FACTORIAL HepG2 Assay for human Pregnane X Receptor Element (PXRE) (AID 2282957). The following applies: HepG2 Attagene CIS-FACTORIAL PXRE reporter, mRNA; actives raise or lower the signal. A digest of the protocol:
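Read-out: fluorescence of reporter-specific RT-PCR products resolved by capillary electrophoresis, fitted bidirectionally relative to DMSO. Human HepG2 liver cells carried transfected cis-promoter reporter units and were exposed to chemicals for 24 h.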
With `O=C1O[C@@H]2[C@@H](O)[C@H](O)O[C@@H]2[C@H]1O`, the call was inactive.

Regarding `NCCCN1CCOCC1`, the result was inactive.

With `CCCCCCCCCCCCCC(=O)O`, the compound was classed as inactive.

As for `CCCC(=O)C(C)=O`, the AC50 is 16.2 µM (active).

As to `COC(=O)c1ccc(C)cc1`, the AC50 was 11.1 µM (active).

In the case of `CNC(=O)Oc1ccc2c(c1)[C@]1(C)CCN(C)[C@@H]1N2C`, the concentration at half-maximal activity (AC50) was 38 µM (active).

`BrC1CCC(Br)C(Br)CCC(Br)C(Br)CCC1Br` (stereo not given): the AC50 was 0.95 µM (active).

Regarding `CC1CCC(C(C)(C)O)CC1` (stereo not given), the outcome was inactive.

Regarding `CC1CCC2CC1C2(C)C` (stereo not given), the compound was classed as inactive.

Take `CCCC(=O)c1cc(O)c(O)cc1O`: the call was inactive.

Consider `C[Si](O[Si](C)(C)C)O[Si](C)(C)C`, for which the AC50 is 13.4 µM (active).

For `C=CCOC(=O)CCC1CCCCC1`, the outcome was inactive.

`O=Cc1ccc(F)cc1`: the result was inactive.

In the case of `O=C(O)CCCCCCCCCCC(=O)O`, the result was inactive.

Consider `CC(CCO)CCc1ccccc1` (stereo not given), for which the AC50 was 41.1 µM (active).

With `CC1=CCC2C(C1)C2(C)C` (stereo not given), the AC50 was 6.95 µM (active).

Take `COC(C(=O)O)c1ccccc1` (stereo not given): the call was inactive.

Take `OCc1cccnc1`: the outcome was inactive.

Turning to `Clc1cccc(Cl)n1`, the result was inactive.

In the case of `COc1ccc(OC)c(OC)c1`, the outcome was inactive.

`CC(C)=CCCC(C)CC=O` (stereo not given): the call was inactive.

`CC(C)(Oc1ccc(CCNC(=O)c2ccc(Cl)cc2)cc1)C(=O)O`: the AC50 is 25.6 µM (active).

`Nc1ccc(F)c([N+](=O)[O-])c1`: the compound was called inactive.

For `CC(CC(C)(C)C)CC(C)(C)CC(C)(C)C` (stereo not given), the compound was called inactive.

For the compound `Cc1cccc(C)c1C`, the compound was called inactive.

In the case of `COc1c(Cl)c(Cl)c(Cl)c(Cl)c1Cl`, the AC50 was 26.2 µM (active).

As to `Cc1c(N(C)C)c(=O)n(-c2ccccc2)n1C`, the AC50 was 153 µM (active).

In the case of `CC(C)=CCC[C@H](C)CC=O`, the AC50 is 45.3 µM (active).

Turning to `O=C1c2ccccc2C(=O)N1SC1CCCCC1`, the AC50 was 148 µM (active).

Consider `CCCCC/C=C/C=C/C=O`, for which the AC50 is 26.6 µM (active).

Turning to `CCCCNC(=O)NS(=O)(=O)c1ccc(C)cc1`, the result was inactive.

On to `CC(=O)C(C)=O`, for which the AC50 was 26.5 µM (active).

Consider `O=C(O)c1snc(Cl)c1Cl`, for which the AC50 was 26.8 µM (active).

As to `NCCOCCO`, the result was inactive.

For the compound `CC(=O)O[C@]1(C(C)=O)CC[C@H]2[C@@H]3C[C@H](C)C4=CC(=O)CC[C@]4(C)[C@H]3CC[C@@]21C`, the AC50 is 2.76 µM (active).

As for `COc1cccc(OC)c1`, the call was inactive.

`C=C(C)C(=O)OCCOC(=O)CC(C)=O`: the result was inactive.
